The sample as a whole holds a higher share of hits than the screen did.
Pf Dd2 growth = Plasmodium falciparum Dd2 growth inhibition; P. falciparum Dd2 growth, SYBR Green, 72 h; Potency, µM (series often up to 28.9 µM), actives largely listed as inhibitors; 120,000 compounds, 4.3% hits; active = well fitted inhibition curve with a large enough effect; note: nearly all actives have a fitted effect of over 65% in size
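Readout: SYBR Green fluorescence, 485 nm excitation, 535 nm emission, after ~16 h lysis at 37C. Before that, Dd2-infected red cells (2.5% hematocrit) grew 72 h with compound, 29 uM top final concentration.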
Of the large screens only hits and unclear results are named; the others gave an inactive call; ! = a repeat was not active.

COc1ccc2nc(C[C@@H]3C[C@@H](C(C)C)[C@H](CNC(=O)CC4(CC(=O)O)CCCC4)C=C3C)[nH]c2c1	none
Cc1cc2c(c(=O)n(-c3ccccc3)c(=O)n2CC(=O)Nc2ccccc2C(F)(F)F)n1C	none
NCCO[C@H]1C[C@@H](O)C12CCN(Cc1c(Cl)cccc1Cl)CC2	none
Cc1nn(CCC#N)c(C)c1[C@@H]1C=C[C@@H](NC(=O)NC(C)C)C1	none
Cc1ccc(Nc2c3c(nc4ccccc24)CCC3)cc1F	none
CCc1ccc2oc(C(=O)NCC(c3ccc(OC)cc3)N3CCCCC3)c(C)c2c1 (configuration not stated)	Pf Dd2 growth 10µM
c1ccc2c(-c3nc4ccncc4[nH]3)c[nH]c2c1	Pf Dd2 growth 13µM!
CCCNC(=O)C1COC2(CCN(C(=O)CC(C)C)CC2)N1C(=O)c1cccc(OC)c1 (configuration not stated)	none
Fc1ccc(CN2CCC3(CC2)CC(c2cccc(C(F)(F)F)c2)=NO3)cc1	none
O=C(Nc1ccc(F)c(F)c1)C1CCCN1S(=O)(=O)c1cccc2nsnc12 (configuration not stated)	Pf Dd2 growth 11.2µM
COc1cccc(C(=O)N2CCc3cc(OC)c(OC)cc3C2COc2ccc3c(C)cc(=O)oc3c2)c1 (configuration not stated)	Pf Dd2 growth 8.9µM
Cc1cnc(-c2ccncc2)n1C1CCN(C(=O)C2CC2)CC1	none
CCC(=O)N1c2ccccc2CC1C(=O)NCCCN1CCN(c2ccc(F)cc2)CC1 (configuration not stated)	none
Cc1ccc(C2Cn3nnc(C(=O)N4CCN(C(=O)Cc5cccc(F)c5)CC4)c3CO2)cc1 (configuration not stated)	none
COc1cccc(N2C(=O)NC(=NC3CCCC3)C23CCN([S+](=O)([O-])c2ccccc2)C3)c1 (configuration not stated)	none
CN(C)c1ccc(CN2CC[C@H](c3nc4ccc(C(F)(F)F)cc4[nH]3)C2)cc1	Pf Dd2 growth 5.62µM
Cc1ccc(-n2c(C3CCN(C(=O)c4ccc(F)c(Cl)c4)CC3)n[nH]c2=O)cc1	none
COCc1ccc2c(c1)c(OC(C)(C)C(=O)NCCN1CCOCC1)nn2Cc1ccccc1	none
O=C1NCCCCCCN(C(=O)Nc2ccccc2)[C@H]2C[C@H](c3nc(-c4cccnc4)no3)C[C@@H]12	none
Cc1ccc2nc(N(Cc3cccnc3)C(=O)c3ccc4c(c3)OCCO4)sc2c1	none
COC(=O)c1ccc(NC(=O)c2c(NCc3ccc(C)o3)sc3c2CCCC3)cc1	Pf Dd2 growth 10µM
Cc1cccc(NC(=O)Cn2nc3n(c2=O)CCCCC3)c1C	none
COC(=O)c1ccc2c(c1)N(Cc1ccc(F)cc1)C(=O)c1ccccc1S2	none
Cc1nc(CC2CCN(C(=O)C3CCCC3)CC2)n[nH]1	none
CC(C)SCC(=O)N1CCCC(N2CCN(c3ccc(F)cc3)CC2)C1 (configuration not stated)	none
Cc1cnc(C(=O)N2CCC3(CC2)CC(N2CCN(c4ccccn4)CC2)CCO3)cn1 (configuration not stated)	none
CCN1c2cc(C(=O)Nc3ccc(F)cc3F)ccc2C(=O)N2CCCCCC21 (configuration not stated)	none
COc1ccc(CN2CC3(CCN(C(=O)c4ccc(C)cc4C)CC3)C2=O)cc1	none
CC1=C(C(N)=O)C(c2ccc(F)cc2)n2nc(-c3ccccc3Cl)nc2N1 (configuration not stated)	none
COCCNC(=O)c1cc(-c2ccc(OC)cc2)nc2c1c(C1CCNC1)nn2C (configuration not stated)	none
CC(C)NC(=O)N1CCC2(CC1)CN(C(=O)CCCN)Cc1ccccc1O2	none
CCNc1cc(N2CCN(C3CCCCC3)CC2)c2noc3c2c1C(=O)c1ccccc1-3	Pf Dd2 growth 5µM
CC(C)Cn1nc2n(c1=O)CCN(S(=O)(=O)Cc1ccccc1)CC2	none
O=C(NCc1cccs1)c1ccc(CSc2nc3ccncc3n2Cc2ccccc2F)cc1	Pf Dd2 growth 13µM
CCN1CCN(c2cc(C)c3cc(NC(=O)c4cccc(C(F)(F)F)c4)ccc3n2)CC1	Pf Dd2 growth 5.62µM
COc1cccc(CN2CCCC(COc3ccccc3C(=O)NC3CC3)C2)n1 (configuration not stated)	none
CCOC(=O)c1ccc(Nc2nc(C(=O)OCC)nc3ccccc23)cc1	none
CCN1c2cc(C(=O)NC3CCCC3)ccc2C(=O)N2CCCCC21 (configuration not stated)	none
COc1ccccc1-c1ncc2c(n1)OCCN(c1cccc(C(F)(F)F)c1)C2=O	none
O=C(O)CC1COCCN1C(=O)Cn1cnnn1 (configuration not stated)	none
COc1cccc(Cn2c(=O)n(CC3CCC(C(=O)N4CCCCC4)CC3)c(=O)c3sccc32)c1 (configuration not stated)	Pf Dd2 growth 10µM
COc1cccc(C(=O)N2CCN(c3cc(C(F)(F)F)ncn3)CC2)c1OC	none
CCCN(CCC)CCCNC(=O)c1cn(CC)c2ccc(S(=O)(=O)N3CCc4ccccc4C3)cc2c1=O	none
O=c1c2c(n(Cc3cccnc3)n1-c1ccccc1)CN(CC1CC1)CC2	none
O=C(O)CCCC(=O)N1CCN2C(=O)c3cc(-c4ccco4)ccc3NC(=O)[C@@H]2C1	none

Compound activity from PubChem BioAssay.
